# Assay results published in PubChem BioAssay AID588727 (Southern Research Specialized Biocontainment Screening …, 2011).
# The campaign covered roughly 350,000 compounds. About 450 (0.13%) were called active. No rule for the calls is given here. A selection follows. Potency and affinity values are given separately.
# Experiment: inhibitors of VEEV TC-83 cytopathic effect, confirmation, Vero cells (AID 588727)
# Conditions: VEEV TC-83 cytopathic effect inhibition, at 20 µM
# [1] = stronger effect = higher value unless noted
compound,measurement,setting,value
O=C(Nc1cccc2ccccc12)N(c1ccccc1)c1ccccc1,inhibition,[1],inactive
Cc1ccnc(NS(=O)(=O)c2ccc(NC(=O)c3ccc(C)o3)cc2)n1,inhibition,[1],0.84% (inactive)
Cc1sc2nc(CN(Cc3cccs3)C(=O)NC3CCCCC3)[nH]c(=O)c2c1C,inhibition,[1],6.2% (inactive)
CNC[C@H](Cc1ccccc1)NC[C@@H](Cc1cccc2ccccc12)NCCc1ccc(C)cc1,inhibition,[1],inactive
CC[C@@H](C)[C@H](CNC)NC[C@@H](Cc1cccc2ccccc12)NCCc1cccc(C(F)(F)F)c1,inhibition,[1],"0% [measured here: 10K pilot screen inhibition, stronger effect = higher value]"
same,outcome,[1],inactive
COc1ccc(/C=N\NC(=O)c2ccccc2OC)cc1COc1ccccc1C,inhibition,[1],10.1% (inactive)
Cc1ccc(-c2nc(SC(C)C(=O)c3c(N)n(C)c(=O)n(C)c3=O)n[nH]2)cc1 (stereo unspecified),inhibition,[1],10.2% (inactive)
CCC(=O)N1c2ccc(S(=O)(=O)CCC(=O)NCc3cccs3)cc2CC1C (stereo unspecified),inhibition,[1],1.31% (inactive)
O=C(NCC(Cl)c1ccc2ccccc2c1)c1c(F)cccc1F (stereo unspecified),inhibition,[1],inactive
Cc1cc(-c2nnc(SCC(=O)Nc3ccccc3C(F)(F)F)n2N)n[nH]1,inhibition,[1],1.16% (inactive)
COc1cc(CNCCSc2nnnn2C)cc(Br)c1OCc1ccccc1F,inhibition,[1],inactive
COc1ccc(/C=C/C(=O)c2ccc3ccccc3c2O)cc1CN1CCOCC1,inhibition,[1],2% (inactive)
COc1ccc(/C=C/C(=O)c2ccccc2O)cc1CN1CCOCC1,inhibition,[1],6.83% (inactive)
COc1ccc(/C=C/C(=O)C23CC4CC(CC(C4)C2)C3)cc1CN1CCOCC1,inhibition,[1],6.32% (inactive)
COc1ccc(C(=O)/C=C/c2ccc(OC)c(Cn3nnc4ccccc43)c2)cc1,inhibition,[1],30.9% (inactive)
CCC1(C)NC(=O)N(CC(=O)NCC(=O)Nc2c(C)cc(C)cc2C)C1=O (stereo unspecified),inhibition,[1],inactive
O=C(CSc1ncnc2c1cnn2-c1ccccc1)NC1CCCC1,inhibition,[1],4.66% (inactive)
Cc1nn(-c2ccccn2)c2nc(-c3cccs3)cc(C(=O)NCc3ccco3)c12,inhibition,[1],8.96% (inactive)
CCC(=O)N1CCc2cc(S(=O)(=O)N3CCN(c4ccccc4)CC3)ccc21,inhibition,[1],0.73% (inactive)
CC(C)[C@H](NS(=O)(=O)c1ccccc1)C(=O)OCC(=O)Nc1cccc(S(N)(=O)=O)c1,inhibition,[1],3.51% (inactive)
CS(=O)(=O)N1CCN(c2ccc([N+](=O)[O-])c(NCCN3CCOCC3)c2)CC1,inhibition,[1],0.31% (inactive)
COc1ccc(Nc2ncccc2C(=O)O)cc1,inhibition,[1],inactive
CC(C)c1ccc(Nc2ncccc2C(=O)O)cc1,inhibition,[1],7.46% (inactive)
CC[C@@]1(C(=O)OC)N[C@H](CN(C)C(=O)Nc2ccc(OC)cc2)[C@@H]2C(=O)N(C)C(=O)[C@@H]21,inhibition,[1],inactive
COc1ccc(C(=O)CCC(=O)Nc2cccnc2)cc1,inhibition,[1],1.27% (inactive)
COc1ccc(Nc2c(-c3ccc(C)cc3)nc3cnccn23)cc1,inhibition,[1],2.6% (inactive)
CCOC(=O)C1CCCN(c2nnnn2-c2ccccc2)C1 (stereo unspecified),inhibition,[1],0.53% (inactive)
O=C(CSc1nnc(-c2ccco2)o1)Nc1cccc([N+](=O)[O-])c1,inhibition,[1],1.81% (inactive)
O=C(Oc1ccc2ccccc2c1Cl)N1CCCC1,inhibition,[1],35.1% (inactive)
O=C(Oc1ccc2ccccc2c1Cl)N1CCCCCC1,inhibition,[1],2.11% (inactive)
CN1CCN(C(=O)CCc2nc3ccccc3c(=O)[nH]2)CC1,inhibition,[1],5.24% (inactive)
CN(C)C(CNC(=O)CN1C(=O)NC2(CCCC2)C1=O)c1ccccc1 (stereo unspecified),inhibition,[1],1.45% (inactive)
CCOc1ccc(/C=N/NC(=O)c2ccc(O)cc2)cc1CN1CC2CC(C1)c1cccc(=O)n1C2 (stereo unspecified),inhibition,[1],1.76% (inactive)
CCc1c(C)sc(NC(=O)C2CCCCC2C(=O)O)c1C(N)=O (stereo unspecified),inhibition,[1],inactive
CCc1c(C)sc(NC(=O)c2cccs2)c1C(N)=O,inhibition,[1],0.91% (inactive)
O=C(O)CSc1nnc(Cc2ccccc2)n1-c1ccccc1,inhibition,stronger effect = higher value,4.71% (inactive)
same,inhibition,"measured here: 10K pilot screen inhibition, stronger effect = higher value",0.6%
COc1ccc(Cl)cc1NC(=O)C(C)N(C)Cc1cccc(Cl)c1Cl (stereo unspecified),inhibition,[1],0.94% (inactive)
COc1ccc(C2/C(=C(\O)c3cc(C)ccc3C)C(=O)C(=O)N2CCN(C)C)cc1OC (stereo unspecified),inhibition,[1],0.58% (inactive)
O=C(O)CCC(=O)N1CCCC1,inhibition,[1],0.36% (inactive)
Nc1ccn([C@H]2CS[C@@H](CO)O2)c(=O)n1,inhibition,[1],1.18% (inactive)
CC(Sc1ncnc2sc(-c3ccccc3)cc12)C(=O)NCC1CCCO1 (stereo unspecified),inhibition,[1],12.6% (inactive)
CCc1cccc2c(SC(C)C(=O)NCC3CCCO3)nc(-c3ccccc3)nc12 (stereo unspecified),inhibition,[1],0.17% (inactive)
Cc1cccc(NC(=O)NNC(=O)c2sccc2-n2cccc2)c1,inhibition,[1],2.59% (inactive)
O=C(/C=C/c1c(F)cccc1Cl)Nc1ncccn1,inhibition,[1],7.45% (inactive)
O=C(/C=C/c1ccccc1Cl)c1ccc(O)cc1,inhibition,[1],12.4% (inactive)
CCCCn1c(N)c(N(Cc2ccccc2OC)C(=O)CCSC)c(=O)[nH]c1=O,inhibition,[1],2% (inactive)
Cc1nn(C)cc1/C=N/NC(=S)Nc1ccc(Cl)cc1Cl,inhibition,[1],1.88% (inactive)
Clc1cccc(-c2noc3ncnc(Nc4ccc5c(c4)OCO5)c23)c1,inhibition,[1],1.3% (inactive)
O=C(Nc1ccc(N2CCCC2)c(Cl)c1)c1cccnc1,inhibition,[1],9.45% (inactive)
O=C(Nc1ccc(N2CCOCC2)c(Cl)c1)c1cccnc1,inhibition,[1],1.94% (inactive)
O=C(Nc1ccc(Cl)cc1)c1nc[nH]c1C(=O)NCCN(CCNC(=O)c1[nH]cnc1C(=O)Nc1ccc(Cl)cc1)CCNC(=O)c1[nH]cnc1C(=O)Nc1ccc(Cl)cc1,inhibition,[1],0.19% (inactive)
CCCN1C(=O)c2ccccc2NC1c1ccc(OC)cc1OC (stereo unspecified),inhibition,[1],inactive
CCCN1C(=O)c2ccccc2NC1c1cc(OC)c(OC)c(OC)c1 (stereo unspecified),inhibition,[1],inactive
CCOC(=O)c1c(-c2ccccc2)oc2cc(CN(C)C)c(O)c(CN(C)C)c12,inhibition,[1],2.26% (inactive)
CC1(C)Cc2[nH]c3ccccc3c2C(C)(C)N1,inhibition,[1],0.1% (inactive)
Cc1cccn2cc(-c3ccccc3)nc12,inhibition,[1],5.4% (inactive)
Cc1cccn2cc(COc3cccc([N+](=O)[O-])c3)nc12,inhibition,[1],2.58% (inactive)
Cc1ccc(S(=O)(=O)Oc2ccc(N3C(=O)C4C5CCC(C5)C4C3=O)cc2)cc1 (stereo unspecified),inhibition,[1],2.05% (inactive)
Cc1ccc2[nH]c3c(=O)n(CC(=O)Nc4ccccc4N4CCN(C)CC4)ncc3c2c1,inhibition,[1],0.06% (inactive)
Cc1ccc2oc(=O)c3cnn(CC(=O)N4CCN(c5ccccc5)CC4)c3c2c1,inhibition,[1],10.3% (inactive)
COc1ccc(C)cc1NC(=O)CCN1CCN(C/C=C/c2ccccc2)CC1,inhibition,[1],inactive
CCc1ccc(N2CC(O)(c3cccs3)[N+]3=C2SCCC3)cc1 (stereo unspecified),inhibition,[1],3.66% (inactive)
C[N+]1=C2CCCCCN2C(O)(c2ccccc2)C1 (stereo unspecified),inhibition,[1],inactive
Cc1ccccc1N1CC(O)(c2cccs2)[N+]2=C1CCCC2 (stereo unspecified),inhibition,[1],1.35% (inactive)
OC1(c2cccs2)CN(c2ccc(Cl)cc2)C2=[N+]1CCCS2 (stereo unspecified),inhibition,[1],0.66% (inactive)
COc1ccc2oc(C(=O)NCC3CCCO3)c(C)c2c1 (stereo unspecified),inhibition,[1],5.81% (inactive)
COc1ccc(CCNC(=O)CSc2nccc(=O)[nH]2)cc1OC,inhibition,[1],inactive
COc1ccccc1N/N=C(\C#N)C(=N)N1CCOCC1,inhibition,[1],1.39% (inactive)
COc1ccc(Nc2cc(C(=O)NCCCN3CCN(C)CC3)c3ccccc3n2)cc1OC,inhibition,[1],0.68% (inactive)
COc1ccc(Nc2cc(C(=O)NCCCN3CCN(C)CC3)c3ccccc3n2)cc1,inhibition,[1],0.57% (inactive)
O=C(NCc1ccccc1Cl)C(=O)NCC(c1ccco1)N1CCOCC1 (stereo unspecified),inhibition,[1],inactive
Cc1c(NC(=O)CSCc2ccccc2)cccc1C(=O)O,inhibition,[1],0.57% (inactive)
Cc1ccc(CSCC(=O)Nc2ccccc2F)cc1,inhibition,[1],1.09% (inactive)
COCCCNC(=S)NCCc1ccc(F)cc1,inhibition,[1],0.69% (inactive)
COc1ccc(NCC(=O)N/N=C2\CCCC(C)C2)cc1 (stereo unspecified),inhibition,[1],0.09% (inactive)
C=CCN=c1scc(-c2ccc(F)cc2)n1/N=C/c1ccccn1,inhibition,[1],7.98% (inactive)
C=CCN=c1scc(-c2ccccc2)n1/N=C/c1ccccn1,inhibition,[1],12% (inactive)
C[C@H]1O[C@@H](n2cc(F)c(=O)[nH]c2=O)[C@H](O)[C@@H]1O,inhibition,[1],6.89% (inactive)
CC(=O)OCC1OC(n2cc(F)c(=O)[nH]c2=O)C(OC(C)=O)C1OC(C)=O (stereo unspecified),inhibition,[1],5.22% (inactive)
Cc1ccnc(NC(=O)CCC(=O)N(CC(=O)NCc2ccc(F)cc2)CC2CCCO2)c1 (stereo unspecified),inhibition,[1],0.42% (inactive)
COc1ccccc1-c1cn[nH]c1-c1ccc(OCc2ccc(F)cc2)cc1O,inhibition,[1],3.76% (inactive)
OCCOCCNc1ncnc2c1c(-c1ccccc1)cn2-c1ccccc1,inhibition,[1],10.9% (inactive)
c1ccc(-c2cn(-c3ccccc3)c3ncnc(NCCCN4CCOCC4)c23)cc1,inhibition,[1],9.07% (inactive)
COc1ccc(NC(=O)CN2CCCCC2)cc1S(=O)(=O)N1CCCCC1,inhibition,[1],0.88% (inactive)
NC(=O)CC(NC(=O)Cc1cccc2ccccc12)c1ccc(NCc2ccc(F)c(F)c2)c([N+](=O)[O-])c1 (stereo unspecified),inhibition,[1],0.49% (inactive)
CNC(=O)/C(C#N)=C/c1cn(CC(=O)OC)c2ccccc12,inhibition,[1],0.69% (inactive)
COc1ccc(OC)c2[nH]c(C(=O)N3CCC(C(=O)O)CC3)cc12,inhibition,[1],0.69% (inactive)
COc1cc2cc(C(=O)O)[nH]c2c(OC)c1OC,inhibition,[1],0.1% (inactive)
COC(=O)c1cc(S(=O)(=O)N2CCN(c3ccc([N+](=O)[O-])cc3)CC2)c[nH]1,inhibition,[1],3.14% (inactive)
O=S(=O)(/C=C/c1ccccc1)Oc1ccccc1,inhibition,[1],inactive
COc1ccccc1Nc1ncnc2c1c(C)c(C)n2CCO,inhibition,[1],0.65% (inactive)
Cc1c(C)n(CCCN(C)C)c2ncnc(Nc3ccccc3)c12,inhibition,[1],1.72% (inactive)
CCOc1ccc(NC(=O)CN(C)C(=O)CCC2CCCCC2)cc1OCC,inhibition,[1],2.6% (inactive)
NNc1nc(-c2ccccc2Cl)c2cc(Br)ccc2n1,inhibition,[1],1.08% (inactive)
